Shiga toxin inh: A qHTS for Small Molecule Inhibitors of Shiga Toxin; AID 2315, 2010; inhibition, % at 38.7 µM; hit rate 9.2% among 290,000; Vero cells, Shiga toxin protein synthesis inhibition reporter; in the data active = inhibition mostly above about 28%, no sharp cut-off; inactive = mostly below about 43%; also: 0% is about no effect
NS1 function inh: qHTS Assay for Inhibitors of Influenza NS1 Protein Function; hit rate 0.4% among 270,000; Potency, µM (doses to about 46.1 µM), inactives show at the highest dose activity, positive = more growth; AID 2326, 2010; calls by dose curve; also: potency is read from the fitted curve at half-maximal effect; actives are rising curves; nearly all actives have a fitted effect of over 50% in size
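Read-out: OD600 growth recovery of NS1-expressing budding yeast. Cells grown overnight at 30C in -URA glucose medium, washed, resuspended and diluted 1:100 in 2% galactose assay medium, pH 6.0. Same strain lacking NS1 served as positive control.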
Cycloheximide cs: Cycloheximide Counterscreen for Small Molecule Inhibitors of Shiga Toxin | cell reporter, cycloheximide protein synthesis inhibition counterscreen | max response, % | hit rate 12% among 300,000 | AID 2314, 2010; in the data active = max response mostly above about 13%, no sharp cut-off; inactive = mostly below about 14%; also: read at 38.3 µM for the half of the compounds with a filed dose; 0% is about no effect
Pf growth 48h: Primary qHTS for delayed death inhibitors of the malarial parasite plastid, 48 hour incubation. Potency, µM (doses to about 28.7 µM), for inactives: at the highest dose activity change, negative = inhibition, most hits filed as inhibitors. hit rate 5.9% among 310,000. AID 504832, 2011. P. falciparum luciferase growth in erythrocytes, 48 h; also: potency is read from the fitted curve at half-maximal effect; % is scaled to controls: 0 for no effect and ±100 for the full control effect
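Parasite viability was followed by luminescence of a genomically integrated firefly luciferase. Cultures held 0.1% parasitemia at 2% hematocrit (final), incubated under 5% CO2 at 37 C.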
Pf growth 96h: Primary qHTS for delayed death inhibitors of the malarial parasite plastid, 96 hour incubation. hit rate 6.9% among 320,000. AID 504834, 2011. P. falciparum luciferase reporter growth, 96 h. Potency, µM (top dose mostly 28.7 µM), for the others: at the highest dose activity change, negative = inhibition, most hits filed as inhibitors; also: potency is read from the fitted curve at half-maximal effect; % is scaled to controls: 0 for no effect and ±100 for the full control effect
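P. falciparum expressing integrated firefly luciferase, in erythrocytes at 2% hematocrit, 0.05% parasitemia, incubated with compounds 96 h at 37 C, 5% CO2. Growth inhibition read as loss of luminescence; two-generation exposure targets delayed-death apicoplast inhibitors.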
Starred values were filed as active, the others as inactive; u = inconclusive; x = no result given; [ ] = dose if it differs, or a comment. Most compounds without a hit are left out; they make up all but 21% or so of the library. Unless noted, calls follow the shape of the dose curve; as a rule, active = well fitted inhibition curve with a large enough effect; inconclusive = small, poorly fitted or top-dose-only effect, or another doubt; inactive = no such curve, though single readings can be large or run the other way.

SMILES	Shiga toxin inh	NS1 function inh	Cycloheximide cs	Pf growth 48h	Pf growth 96h
Cc1ccc(C)c(NC(=O)CCN2CCC(C)CC2)c1	-16	-2%	-2	10%	5.2µM*
Cc1ccc(NC(=O)c2ccc3c(c2)OCO3)cc1Cl	90*	-57%	45*	37%	u
Cc1cc(=O)oc2cc(OCC(=O)NCCCN3CCOCC3)ccc12	27	4%	-1	29%	u
CCOC(=O)c1c(CSc2ccccc2)n(C)c2ccc(O)c(CN3CCN(C)CC3)c12	8	u	0	u	u
CCc1c(-c2ccccc2)[n+](=O)c2c(n1[O-])CCC2	-5	8%	-1	59%	-8%
CCCCC(=O)Nc1nc(C)c(-c2csc(Nc3ccccc3OC)n2)s1	-4	18%	2	u	u
CN1C(=O)[C@H]2[C@@H](/C=C/c3ccccc3)N3C(=O)CN(CC4CC4)C(=O)[C@@]3(C)[C@H]2C1=O	-3	13%	-2	42%	80%
Cc1ccc(C(=O)Nc2cccnc2)cc1Cl	41*	-56%	26*	56%	10µM*
CCOC(=O)C1CCN(C(=O)Cn2cnc3sc(C)c(S(=O)(=O)N4CCCCC4)c3c2=O)CC1	-17	-10%	-4	u	-16%
Clc1cccc(C2NCc3ccccc3-n3cccc32)c1 (stereo not given)	13	2%	0	u	10%
CCCNC(=O)COC(=O)/C(C#N)=C/c1cc(C)n(CCC)c1C	30	x	8	-13%	u
CCOCCCNC(=O)c1ccc2nc(-c3ccc(OC)c(OC)c3)c(-c3ccc(OC)c(OC)c3)nc2c1	3	-3%	-2	3.7µM*	14%
Cc1cc(=O)[nH]c(N/N=C/c2ccc(O)c(O)c2)n1	10	5%	-5	u	4%
COc1ccc2ccccc2c1CNCCc1ccccc1	-26	-15%	-6	10µM*	4%
COc1cc(C(F)(F)F)ccc1C(=O)NCCc1ccco1	80*	-7%	68*	48%	1%
O=C(Cn1nnc(-c2ccc(F)cc2)n1)Nc1cccc(S(=O)(=O)N2CCCC2)c1	x	x	x	u	13µM*
COc1cccc(CSc2nnnn2-c2ccc(O)cc2)c1	9	x	-1	9.3µM*	u
Oc1ccccc1/C=N/Nc1nc2ccccc2o1	97*	-34%	62*	2.6µM*	2.1µM*
Cc1ccnc(NC(=O)c2cccc(OC(F)F)c2)n1	69*	8%	20	96%	97%
O=C(Nc1nc2c(Cl)ccc(Cl)c2s1)c1ccco1	-12	-9%	-4	x	27%
Cc1onc(-c2c(F)cccc2Cl)c1C(=O)N1CCCCC1	-1	0%	24	u	-34%
Cc1ccc(-n2nnnc2CSc2nnc(-c3ccc(O)cc3)o2)cc1	42	12%	9	-7%	u
COC(=O)CSc1nc2sc3c(c2c(=O)n1-c1ccc(OC)cc1)CCN(C)C3	-14	2%	-2	6.6µM*	5.2µM*
C[n+]1cccc(C(=O)Nc2ccccc2)c1	-5	-1%	-3	30%	32%
Cc1ccc(OP(N)(=O)Oc2ccc(C)cc2)cc1	42	x	7	u	5.9µM*
SMILES	Shiga toxin inh	NS1 function inh	Cycloheximide cs	Pf growth 48h	Pf growth 96h
O=C(Cc1csc(-c2ccc(F)cc2)n1)Nc1cccc(S(=O)(=O)NC2=NCCC2)c1	x	x	x	-29%	6.6µM*
Cc1cc(C(=O)NC(C)CCc2ccccc2)ccc1[N+](=O)[O-] (stereo not given)	x	-14%	18*	20%	-12%
Cc1nn(-c2ccccc2C(=O)O)c(=O)c2ccccc12	-5	7%	-2	3%	0%
Nc1ccc(C(=O)c2cccs2)cc1	36	-3%	11	43%	18%
O=C(Nc1ccc(Cl)cc1Cl)c1ccc2c(c1)OCCO2	x	x	x	358%	495%
CC(C)(C)c1ccc(NC(=O)CC2(C(F)(F)F)OCCO2)cc1	33	-5%	32*	x	-11%
CCOc1ccc(C(=O)Nc2ncccc2Cl)cc1	71*	0%	42*	78%	47%
O=[N+]([O-])c1cccc(-c2ccc(SCc3ccccn3)nn2)c1	56*	x	37*	86%	0%
Cn1c(SCc2ccccc2Cl)nc(C(F)(F)F)cc1=O	-4	-3%	-1	1%	56%
O=C(CN(Cc1ccco1)C(=O)CCC(=O)Nc1ccccn1)NCCc1ccccc1	-3	0%	-1	-9%	-10%
CCOc1cc(CNCCc2ccc(S(N)(=O)=O)cc2)ccc1OCc1ccccc1	-19	17%	-2	u	u
CCOC(=O)CSc1nc2sc3c(c2c(=O)n1-c1ccccc1)CCN(C(C)C)C3	-12	-2%	-8	0%[0.00184 µM]	0.83µM*
CC1(C)CC2CC(C)(CN2C(=O)c2cc(-c3ccccc3O)on2)C1 (stereo not given)	16	-123%	-5	x	20%
C=CCn1c(COc2ccccc2F)nnc1SCCN1C(=O)c2ccccc2C1=O	-7	-8%	1	17%	12%
CCOC(=O)c1ccc(NC(=S)NCCCN2CCOCC2)cc1	33	1%	2	u	0%
NS(=O)(=O)c1ccc(Nc2nc(-c3ccc4ccccc4c3)cs2)cc1	-5	8%	9	2%	x
CC(=O)c1cccc(OCc2cc(C(=O)N3C[C@H]4CC[C@H]3C4)no2)c1	82*	-33%	50*	41%	u
O=C(N/N=C(\CC(=O)c1cccs1)C(F)(F)F)c1ccncc1	10	5%	-1	0.23µM*	u
Cc1ccc(S(=O)(=O)N2CCN(c3nc(C)c4c(c3C#N)CC(C)(C)OC4)CC2)cc1	-22	9%	-4	6.6µM*	-22%
O=C1/C(=C/c2cccs2)Cc2ccccc21	157*	-14%	36*	23%	-26%
COc1ccc(NC(=O)c2nn(C34CC5CC(CC(C5)C3)C4)cc2[N+](=O)[O-])cc1	-22	-2%	-3	4.7µM*	-1%
CC(=O)[O][Hg][c]1ccccc1	x	x	x	1.5µM*	3µM*
COc1ccc(-n2nnnc2SCC(=O)NC2CC2)cc1	x	x	x	-13%	9%
COc1ccc2[nH]c(=O)c(C(=O)O)cc2c1	-6	x	-9	-7%	0%
CC1CCCN(S(=O)(=O)c2ccc(NC(=O)CCN3C(=O)c4ccccc4C3=O)cc2)C1 (stereo not given)	-23	-4%	-4	6%	0%
Cc1cccc(CN2CCN(c3nc4nonc4nc3NC3CC3)CC2=O)c1	-14	-1%	-1	u	u
C=CCn1c(N)c(C(=O)OCCC)c2nc3ccccc3nc21	-26	-13%	-7	0%	u
CC(Sc1ccc(Cl)cc1)C(=O)Nc1ccccc1-c1ccccc1 (stereo not given)	10	8%	3	2.3µM*	-2%

From PubChem
